Laboratory results taken from the supplement of paper PMC9337992.
± gives the standard deviation of the averaged measurements.

Key:
Assay in all cases: cell proliferation (confluence) relative to DMSO control; higher = less growth inhibition
Settings in all cases: 5 uM; 6 d
BT549 = test system: BT549
Outline: (§1)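 Each epigenetic chemical probe, dissolved in DMSO, was tested at a final 5 μM for 6 d on triple-negative breast cancer cell lines plated at 500 cells per well in 384-well plates. Every plate held four replicate wells per probe alongside DMSO-only wells. Confluence was read by IncuCyte ZOOM phase-contrast imaging and normalised to the DMSO-only wells.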

CAL120 = test system: CAL120
Outline: as §1

HCC1143 = test system: HCC1143
Outline: as §1

HCC1395 = test system: HCC1395
Outline: as §1

HCC153 = test system: HCC153
Outline: as §1

HCC1806 = test system: HCC1806
Outline: as §1

HCC38 = test system: HCC38
Outline: as §1

HCC70 = test system: HCC70
Outline: as §1

Hs578-T = test system: Hs578-T
Outline: as §1

MB157 = test system: MB157
Outline: as §1

SUM149-PT = test system: SUM149-PT
Outline: as §1

SUM159-PT = test system: SUM159-PT
Outline: as §1

COc1cc(C#N)ccc1S(=O)(=O)Nc1ccc2c(c1)cc(C)c(=O)n2C
cell proliferation (BT549): 98 ± 1.4%
cell proliferation (CAL120): 98.97 ± 0.3%
cell proliferation (HCC1143): 97 ± 1.3%
cell proliferation (HCC1395): 99.962 ± 0.051%
cell proliferation (HCC153): 54.9 ± 7.1%
cell proliferation (HCC1806): 76.1 ± 12%
cell proliferation (HCC38): 98.81 ± 0.89%
cell proliferation (HCC70): 95.8 ± 5%
cell proliferation (Hs578-T): 97.33 ± 0.58%
cell proliferation (MB157): 92.5 ± 6.8%
cell proliferation (SUM149-PT): 59.5 ± 7.1%
cell proliferation (SUM159-PT): 99.963 ± 0.039%

O=C(NCC(=O)N1CCCC1)Nc1ccc2cnccc2c1
cell proliferation (BT549): 97.4 ± 1.4%
cell proliferation (CAL120): 98.79 ± 0.98%
cell proliferation (HCC1143): 97.5 ± 2%
cell proliferation (HCC1395): 99.815 ± 0.096%
cell proliferation (HCC153): 63 ± 9.2%
cell proliferation (HCC1806): 82.8 ± 2.7%
cell proliferation (HCC38): 99.873 ± 0.048%
cell proliferation (HCC70): 94.9 ± 5.1%
cell proliferation (Hs578-T): 96.4 ± 1.6%
cell proliferation (MB157): 94.3 ± 5.8%
cell proliferation (SUM149-PT): 76.9 ± 9.1%
cell proliferation (SUM159-PT): 99.995 ± 0.0035%

Clc1cc2c(NC3CCCC3)nnc(-c3ccncc3)c2cc1Cl
cell proliferation (BT549): 99.863 ± 0.055%
cell proliferation (CAL120): 83.4 ± 7.1%
cell proliferation (HCC1143): 99.1 ± 1.1%
cell proliferation (HCC1395): 99.965 ± 0.029%
cell proliferation (HCC153): 87.7 ± 5.4%
cell proliferation (HCC1806): 98.95 ± 0.87%
cell proliferation (HCC38): 99.63 ± 0.21%
cell proliferation (HCC70): 99.12 ± 0.58%
cell proliferation (Hs578-T): 97.48 ± 0.54%
cell proliferation (MB157): 98.8 ± 1.5%
cell proliferation (SUM149-PT): 64.6 ± 19%
cell proliferation (SUM159-PT): 99.992 ± 0.0029%

CC(C)Oc1ccc(-c2c[nH]cc2CN(C)CCO)cc1
cell proliferation (BT549): 97.58 ± 0.92%
cell proliferation (CAL120): 97.5 ± 1.6%
cell proliferation (HCC1143): 96.98 ± 0.82%
cell proliferation (HCC1395): 99.978 ± 0.011%
cell proliferation (HCC153): 61.5 ± 8.3%
cell proliferation (HCC1806): 81.7 ± 3.2%
cell proliferation (HCC38): 99.55 ± 0.37%
cell proliferation (HCC70): 97.3 ± 1.8%
cell proliferation (Hs578-T): 97.16 ± 0.64%
cell proliferation (MB157): 94.2 ± 3.9%
cell proliferation (SUM149-PT): 74 ± 11%
cell proliferation (SUM159-PT): 99.986 ± 0.014%

CCCc1cc(C)n(C)c(=O)c1CN(C)C(=O)c1cc(-c2ccc(N3CCN(C(C)C)CC3)nc2)cc2c1cnn2C(C)C
cell proliferation (BT549): 99.971 ± 0.015%
cell proliferation (CAL120): 93.4 ± 3.8%
cell proliferation (HCC1143): 99.3 ± 0.59%
cell proliferation (HCC1395): 99.983 ± 0.016%
cell proliferation (HCC153): 84.6 ± 3.8%
cell proliferation (HCC1806): 99.889 ± 0.049%
cell proliferation (HCC38): 99.77 ± 0.13%
cell proliferation (HCC70): 97.3 ± 2.3%
cell proliferation (Hs578-T): 97.89 ± 0.81%
cell proliferation (MB157): 87.5 ± 6.8%
cell proliferation (SUM149-PT): 84.2 ± 10%
cell proliferation (SUM159-PT): 99.997 ± 0.0012%

CCC(=O)N1CCOc2c(cc(-c3ccc(OC)c(OC)c3)cc2OC[C@H]2CCCN(C)C2)C1
cell proliferation (BT549): 98 ± 1.1%
cell proliferation (CAL120): 98.2 ± 1.5%
cell proliferation (HCC1143): 99.31 ± 0.35%
cell proliferation (HCC1395): 99.981 ± 0.0043%
cell proliferation (HCC153): 65.2 ± 5.7%
cell proliferation (HCC1806): 79 ± 6.8%
cell proliferation (HCC38): 99.89 ± 0.02%
cell proliferation (HCC70): 92.5 ± 7.2%
cell proliferation (Hs578-T): 97.28 ± 0.62%
cell proliferation (MB157): 94.2 ± 4.5%
cell proliferation (SUM149-PT): 29.9 ± 7.1%
cell proliferation (SUM159-PT): 99.985 ± 0.014%

COc1cc(-c2cn(C)c(=O)c3cnccc23)c(OC)cc1CN(C)C
cell proliferation (BT549): 99.729 ± 0.064%
cell proliferation (CAL120): 96.7 ± 2%
cell proliferation (HCC1143): 96.9 ± 3.3%
cell proliferation (HCC1395): 99.978 ± 0.01%
cell proliferation (HCC153): 55.9 ± 8.2%
cell proliferation (HCC1806): 65.4 ± 6%
cell proliferation (HCC38): 99.64 ± 0.17%
cell proliferation (HCC70): 96.2 ± 2.6%
cell proliferation (Hs578-T): 98.52 ± 0.23%
cell proliferation (MB157): 88.3 ± 10%
cell proliferation (SUM149-PT): 74.4 ± 19%
cell proliferation (SUM159-PT): 99.991 ± 0.0063%

COc1ccccc1C(=O)Nc1cc2c(cc1N1CCCC1)n(C)c(=O)n2C
cell proliferation (BT549): 97.6 ± 1.7%
cell proliferation (CAL120): 99.2 ± 0.47%
cell proliferation (HCC1143): 98.3 ± 1.9%
cell proliferation (HCC1395): 99.979 ± 0.014%
cell proliferation (HCC153): 62.3 ± 11%
cell proliferation (HCC1806): 77.1 ± 7.8%
cell proliferation (HCC38): 99.66 ± 0.35%
cell proliferation (HCC70): 96.7 ± 3.5%
cell proliferation (Hs578-T): 98.42 ± 0.77%
cell proliferation (MB157): 89.6 ± 12%
cell proliferation (SUM149-PT): 63 ± 8.4%
cell proliferation (SUM159-PT): 99.986 ± 0.0076%

CCn1cc(-c2cccc(C(F)(F)F)c2)c2sc(C(=N)NC3CCS(=O)(=O)CC3)cc2c1=O
cell proliferation (BT549): 99.17 ± 0.79%
cell proliferation (CAL120): 98.86 ± 0.38%
cell proliferation (HCC1143): 98.69 ± 0.74%
cell proliferation (HCC1395): 99.948 ± 0.021%
cell proliferation (HCC153): 44.8 ± 4%
cell proliferation (HCC1806): 78.6 ± 12%
cell proliferation (HCC38): 98.94 ± 0.64%
cell proliferation (HCC70): 96.7 ± 3.6%
cell proliferation (Hs578-T): 99.5 ± 0.38%
cell proliferation (MB157): 71.8 ± 6.5%
cell proliferation (SUM149-PT): 23.9 ± 2.3%
cell proliferation (SUM159-PT): 99.974 ± 0.019%

CCOC(=O)CCNc1cc(N2CCc3ccccc3CC2)nc(-c2cccnc2)n1
cell proliferation (BT549): 99.38 ± 0.4%
cell proliferation (CAL120): 94.6 ± 4.8%
cell proliferation (HCC1143): 99.33 ± 0.49%
cell proliferation (HCC1395): 99.887 ± 0.094%
cell proliferation (HCC153): 82.7 ± 3.2%
cell proliferation (HCC1806): 99.75 ± 0.15%
cell proliferation (HCC38): 99.31 ± 0.31%
cell proliferation (HCC70): 98 ± 1.6%
cell proliferation (Hs578-T): 96.1 ± 2.3%
cell proliferation (MB157): 96.1 ± 2.9%
cell proliferation (SUM149-PT): 96 ± 3.5%
cell proliferation (SUM159-PT): 99.982 ± 0.0074%

CNCCN1CCC(OCc2ccccc2)CC1
cell proliferation (BT549): 98.25 ± 0.81%
cell proliferation (CAL120): 97.25 ± 0.95%
cell proliferation (HCC1143): 96.6 ± 1.6%
cell proliferation (HCC1395): 99.984 ± 0.0095%
cell proliferation (HCC153): 60.3 ± 10%
cell proliferation (HCC1806): 73.6 ± 7.1%
cell proliferation (HCC38): 99.63 ± 0.28%
cell proliferation (HCC70): 88.5 ± 12%
cell proliferation (Hs578-T): 97.85 ± 0.92%
cell proliferation (MB157): 93.3 ± 5.4%
cell proliferation (SUM149-PT): 72.8 ± 18%
cell proliferation (SUM159-PT): 99.906 ± 0.052%

CC[C@H](C)n1cc(C)c2c(C(=O)NCc3c(C)cc(C)[nH]c3=O)cc(-c3ccc(N4CCNCC4)nc3)cc21
cell proliferation (BT549): 98.6 ± 2.6%
cell proliferation (CAL120): 91.6 ± 5.4%
cell proliferation (HCC1143): 99.53 ± 0.32%
cell proliferation (HCC1395): 99.996 ± 0.0038%
cell proliferation (HCC153): 87.9 ± 3.7%
cell proliferation (HCC1806): 99.846 ± 0.034%
cell proliferation (HCC38): 99.825 ± 0.095%
cell proliferation (HCC70): 82 ± 8.6%
cell proliferation (Hs578-T): 97.8 ± 1.3%
cell proliferation (MB157): 79.1 ± 14%
cell proliferation (SUM149-PT): 90.3 ± 4.3%
cell proliferation (SUM159-PT): 99.995 ± 0.00082%

CC(C)Oc1ccc(-c2c[nH]cc2CN(C)CCN)cc1
cell proliferation (BT549): 90.4 ± 3.7%
cell proliferation (CAL120): 99.34 ± 0.54%
cell proliferation (HCC1143): 97.6 ± 0.99%
cell proliferation (HCC1395): 99.982 ± 0.016%
cell proliferation (HCC153): 59.3 ± 2.6%
cell proliferation (HCC1806): 80.7 ± 11%
cell proliferation (HCC38): 99.56 ± 0.26%
cell proliferation (HCC70): 94.5 ± 2.1%
cell proliferation (Hs578-T): 95.4 ± 1.7%
cell proliferation (MB157): 93.7 ± 4.8%
cell proliferation (SUM149-PT): 67.6 ± 13%
cell proliferation (SUM159-PT): 99.843 ± 0.074%

Cc1cc(=O)n(C)c2cc(N3C(=O)CC[C@H](NS(=O)(=O)CC(C)C)[C@H]3c3ccc(Cl)cc3)ccc12
cell proliferation (BT549): 98.62 ± 0.82%
cell proliferation (CAL120): 98.85 ± 0.5%
cell proliferation (HCC1143): 99.53 ± 0.27%
cell proliferation (HCC1395): 99.99 ± 0.01%
cell proliferation (HCC153): 55.4 ± 11%
cell proliferation (HCC1806): 81.7 ± 5.8%
cell proliferation (HCC38): 99.02 ± 0.89%
cell proliferation (HCC70): 85.8 ± 9.3%
cell proliferation (Hs578-T): 98.75 ± 0.26%
cell proliferation (MB157): 71 ± 19%
cell proliferation (SUM149-PT): 82.6 ± 16%
cell proliferation (SUM159-PT): 99.951 ± 0.055%

COc1ccc(CCc2nc3cc(-c4c(C)noc4C)ccc3n2C[C@H](C)N2CCOCC2)cc1Cl
cell proliferation (BT549): 98.71 ± 0.76%
cell proliferation (CAL120): 99.636 ± 0.017%
cell proliferation (HCC1143): 98.527 ± 0.086%
cell proliferation (HCC1395): 99.941 ± 0.031%
cell proliferation (HCC153): 48.7 ± 1.4%
cell proliferation (HCC1806): 82.67 ± 0.12%
cell proliferation (HCC38): 99.927 ± 0.017%
cell proliferation (HCC70): 99.75 ± 0.26%
cell proliferation (Hs578-T): 96.9 ± 1%
cell proliferation (MB157): 90.6 ± 2.1%
cell proliferation (SUM149-PT): 34.4 ± 3.4%
cell proliferation (SUM159-PT): 99.994 ± 0.0041%

O=C(/C=C/N1C[C@H]2C[C@@H]1CN2c1ccccn1)c1ccccc1O
cell proliferation (BT549): 99.79 ± 0.1%
cell proliferation (CAL120): 93.4 ± 2.2%
cell proliferation (HCC1143): 99.25 ± 0.15%
cell proliferation (HCC1395): 99.895 ± 0.019%
cell proliferation (HCC153): 87.8 ± 2.8%
cell proliferation (HCC1806): 99.849 ± 0.052%
cell proliferation (HCC38): 99.917 ± 0.014%
cell proliferation (HCC70): 99.13 ± 0.33%
cell proliferation (Hs578-T): 98.15 ± 0.9%
cell proliferation (MB157): 98.9 ± 1%
cell proliferation (SUM149-PT): 29.1 ± 5.7%
cell proliferation (SUM159-PT): 99.994 ± 0.0044%
